PubChem BioAssay AID1942 (Johns Hopkins Ion Channel Center, 2009)
The whole screen tested about 2,400 compounds, of which about 580 (24%) were called active. Not all results are given here. A number with no mark means an inactive call.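 Rule for the calls: active = activity change at or above the mean plus 3 SD of buffer wells without dofetilide, per plate; inactive = the rest.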

Each molecule was assayed against Potassium voltage-gated channel subfamily KQT member 2 (Rattus norvegicus) (UniProt O88943) (assay: rat KCNQ2 channel activation by compounds alone, confirmation, counter-screen for hERG block protector project, cell-based, CHO, FluxOR thallium flux (AID 1942;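 note: normalized value minus buffer-control mean plus three SD of buffer wells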)). Conditions: CHO-KCNQ2 cells, FluxOR thallium flux fluorescence; at 10 µM; active compounds read high.
Chain of Potassium voltage-gated channel subfamily KQT member 2 (Rattus norvegicus) (O88943 whole entry, looked up): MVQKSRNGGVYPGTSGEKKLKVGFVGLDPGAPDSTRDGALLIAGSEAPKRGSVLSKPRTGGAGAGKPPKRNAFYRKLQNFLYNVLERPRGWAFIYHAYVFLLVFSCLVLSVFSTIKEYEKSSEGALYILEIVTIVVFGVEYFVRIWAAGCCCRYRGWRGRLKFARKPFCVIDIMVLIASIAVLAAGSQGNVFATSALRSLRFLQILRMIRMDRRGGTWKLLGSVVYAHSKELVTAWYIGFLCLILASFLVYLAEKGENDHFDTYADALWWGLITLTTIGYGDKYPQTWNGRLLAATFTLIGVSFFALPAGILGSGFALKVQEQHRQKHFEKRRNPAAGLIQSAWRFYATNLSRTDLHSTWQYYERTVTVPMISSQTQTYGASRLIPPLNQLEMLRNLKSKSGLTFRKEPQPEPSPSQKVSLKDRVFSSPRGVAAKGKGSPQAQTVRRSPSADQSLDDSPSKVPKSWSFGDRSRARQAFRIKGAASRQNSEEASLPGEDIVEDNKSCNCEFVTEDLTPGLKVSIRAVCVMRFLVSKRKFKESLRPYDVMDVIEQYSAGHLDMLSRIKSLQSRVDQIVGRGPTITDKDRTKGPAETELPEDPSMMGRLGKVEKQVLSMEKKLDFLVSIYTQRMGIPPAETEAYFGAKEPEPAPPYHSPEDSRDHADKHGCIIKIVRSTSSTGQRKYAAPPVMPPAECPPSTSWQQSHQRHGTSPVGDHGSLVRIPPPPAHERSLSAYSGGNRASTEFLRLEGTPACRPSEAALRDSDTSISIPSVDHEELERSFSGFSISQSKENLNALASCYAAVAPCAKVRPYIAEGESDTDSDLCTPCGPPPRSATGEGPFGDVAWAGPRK

SMILES	activity change, less the hit threshold
COc1ccc(/C=N/NC(=O)c2ccncc2)cc1CN1CCCc2ccccc21	-22.8%
Cc1cccc(/C=N/Nc2ccc3ccccc3n2)c1	-14.1%
CCc1nnc(NS(=O)(=O)c2ccc(NC(=S)NC(=O)/C=C/c3ccc(OC)cc3)cc2)s1	-7.3%
CC1CCCCC1n1c(=S)[nH]c2ccccc2c1=O (centres undefined)	6.6% (active)
CC(C)(C)NC(=O)C(=O)NNC(=O)COc1ccccc1	-16.3%
CCOC(=O)c1ccc(Oc2cc(C)nc(SC)n2)cc1	11.9% (active)
C=C(C)CSc1nnc2[nH]c(=O)cc(N)n12	-18.3%
COc1ccc(C(=O)NC(=S)N2CCC(C)CC2)cc1	-13.2%
CCN(Cc1ccccc1)C(=S)NC(=O)c1ccccc1Br	66.7% (active)
O=C1C(=Cc2cccn2-c2ccc(O)cc2)C(=O)c2ccccc21	-25.6%
Cc1cc(OCc2ccc(C(=O)Nc3ccc(C(=O)O)cc3)o2)ccc1Cl	-15.9%
CCOC(=O)C1=NN(C(=O)c2ccc(OC)cc2)C(O)(c2ccc(Cl)cc2)C1 (centres undefined)	71.1% (active)
CCOC(=O)c1c(/N=C/C2=C(O)CCCC2=O)sc2c1CCCC2	-20.8%
O=C(Nc1ccc(Cl)cc1)Nn1cnnc1	-22.2%
COc1ccccc1-n1cnc2cc(NS(=O)(=O)c3ccc(Br)cc3)ccc21	-25.5%
O=C(CSc1nnc(-c2ccncc2)o1)c1cccc([N+](=O)[O-])c1	-29.3%
O=C(CCN1C(=O)/C(=C/c2cccs2)SC1=S)Nc1cccc(C(=O)O)c1	-22.7%
CN(Cc1ccccc1)C(=S)NC(=O)c1cccs1	7.6% (active)
COc1ccc2nc(/N=C/c3c(C)[nH]n(-c4ccc(C)cc4)c3=O)sc2c1	103% (active)
COC(=O)c1c(N2C(=O)CC(Sc3ncccc3C(=O)O)C2=O)sc(C)c1C (centres undefined)	-12.9%
COc1cc2c(cc1OC)CN(C(=O)c1sccc1C)CC2	-20.7%
CC(C)CCNC(=O)CCc1nnc(Cc2c[nH]c3ccccc23)o1	-15.1%
Cc1ccc(CS(=O)(=O)c2ncc(Cl)c(C(=O)Nc3nnc(C)s3)n2)cc1	-0.8%
CC(C)C(=O)Nc1ccc(NC(=O)CCc2ccccc2)cn1	-23.2%
COCCCn1c(=S)[nH]c2c(sc3ccccc32)c1=O	-11.4%
CCN(/N=C/c1ccc(Cl)cc1)c1cc(=O)n(C)c(=O)[nH]1	-19%

SMILES	activity change, less the hit threshold
CCCCc1cc(=O)oc2c(C)c(OCC(=O)NCc3ccccn3)ccc12	-13.4%
O=C(CN1CCCCCC1)Nc1ccc(Oc2ccccc2)cc1	-20.3%
CC1CCN(C(=S)NC(=O)c2ccc(C(C)(C)C)cc2)CC1	10.7% (active)
O=C(CNC(=S)NC(=O)c1ccc(Br)o1)c1ccccc1	-11.7%
O=C(O)CC1S/C(=N/N=C/c2ccc(-c3ccccc3[N+](=O)[O-])o2)NC1=O (centres undefined)	-23.4%
COc1cccc(-n2nc(C(=O)O)c3ccccc3c2=O)c1	3.7% (active)
O=C(CSc1nc2ccccc2o1)NCc1n[nH]c(=O)c2ccccc12	-12.3%
Cc1cc(C)cc(OCc2nnc(SCC(=O)Nc3ccccc3)o2)c1	-16.8%
CC1=[N+]([O-])C(C)(C)C(c2ccc(Br)cc2)=[N+]1[O-]	7.3% (active)
CC(=O)N1c2ccc(N=Cc3cc(Br)cc(Br)c3O)cc2CC1C (centres undefined)	0.4% (active)
Nc1ccc(Cl)c(NC(=O)c2cccs2)c1	-12.3%
CC(=O)N1CCc2cc(S(=O)(=O)N3c4ccccc4CC3C)ccc21 (centres undefined)	-13.9%
CC(=O)Nc1ccccc1NC(=O)C/C(C)=N/NC(=O)c1ccc([N+](=O)[O-])c(Cl)c1	-19%
Cn1nc(C(F)(F)F)c(-c2ccc(Br)cc2)c1NC(=O)c1cccnc1	-21.4%
O=C(OCCNc1ccc(C(F)(F)F)cc1[N+](=O)[O-])c1cc2ccccc2oc1=O	-14.3%
COc1ccc(NC(=O)C(=O)NNC(=O)C(C)Oc2ccc(Cl)cc2Cl)cc1 (centres undefined)	32.6% (active)
Cc1ccc(O)c(C(=O)CC(=O)c2ccccc2Cl)c1	-13.5%
Cn1nc(C(=O)Nc2ccc3c(c2)OCO3)c2ccccc2c1=O	-16.1%
Cc1ccccc1Cc1c(C)nc2c(C(=O)NCc3ccc4c(c3)OCO4)cnn2c1C	-18.7%
COc1cccc(CN(C)CC2CCCN(CCc3ccc(Cl)cc3)C2)c1OC (centres undefined)	-26.8%
CCOC(=O)N1CCN(C(=O)c2ccc(C)c(S(=O)(=O)Nc3ccccc3)c2)CC1	4% (active)
Oc1c(Br)cc(Br)cc1C=Nc1ccc2[nH]ncc2c1	33% (active)
CNC(=O)NC(=O)C(C)N1CCN(C/C=C/c2ccccc2)CC1 (centres undefined)	-19.2%
O=C(CNC(=O)c1ccccc1)NCc1ccc(Cl)cc1	-10.7%
CCC1(c2ccccc2)NC(=S)N(c2ccc(C)c(C)c2)N1 (centres undefined)	111% (active)
COc1ccc(C(=O)NC(=S)N(C)C2CCCCC2)cc1Br	0.5% (active)

SMILES	activity change, less the hit threshold
CN(C)/C=C/C(=O)c1ccc(Cl)cc1Cl	-15.1%
COc1cc(Cl)cc(C(c2c(C(=O)O)[nH]c3ccccc23)c2c(C(=O)O)[nH]c3ccccc23)c1O	-20.1%
O=C1CC(c2ccco2)CC2=C1C1c3ccccc3C(=O)N1c1ccccc1N2 (centres undefined)	-4.8%
COC(=O)c1ccc(NC(=S)NC(=O)c2cc(-c3ccccc3)nc3ccccc23)cc1	1.1% (active)
S=c1nc(COc2ccccc2)[nH]c2ccccc12	131% (active)
O=c1cc(-c2ccccc2)nc2c(-c3ccccc3)c(C(F)(F)F)[nH]n12	59.6% (active)
CN(C(=O)c1cnccn1)c1nnc(-c2cnccn2)s1	-25.3%
Nc1nc(Br)c2c(F)cccc2c1-c1ccc(Cl)cc1	-21.1%
CC1=NN(c2ccccc2)C(=O)/C1=C/c1ccc(-c2ccc(C)c(C(=O)O)c2)o1	-18.9%
COc1ccc(CNC(=O)C2CCCN2)cc1OC (centres undefined)	-26.1%
O=C1NCCN1Cc1ccccc1F	-11.9%
Cc1ccnc(N2CCC(C(=O)Nc3ccc(Oc4ccccc4)cc3)CC2)n1	-22%
CCOc1ccc2nc(N3C(=O)/C(=C/c4ccc(Cl)cc4)NC3=S)sc2c1	-21.3%
COc1nnc(-c2ccc(C)c(S(=O)(=O)NC(C)(C)CO)c2)c2ccccc12	-9.1%
Cc1ccccc1C(=O)NNC(=O)C(=O)Nc1cccc(Cl)c1C	17.7% (active)
Cc1ccccc1C(=O)NC(=S)Nc1sc2c(c1C#N)CCC(C)C2 (centres undefined)	-29%
O=C(CCSc1ccc(Br)cc1)c1ccc(O)cc1	-15%
COc1ccc(NC(=O)CCN2C(=O)C3C4C=CC(C4)C3C2=O)cc1 (centres undefined)	-21.1%
O=C(c1cccc2c1-c1ccccc1C2)N1CCCCC1	-20.1%
CC(C)NC(=S)NNc1nc2ccccc2s1	-19.4%
Cc1cccc(NC(=O)CN2C(=O)S/C(=C\c3cccn3-c3cccc(C(=O)O)c3)C2=O)c1	-18.5%
O=C(NC(=S)N1CCN(c2ccc(C(F)(F)F)cc2[N+](=O)[O-])CC1)c1cccs1	15.6% (active)
CCN(CC)CCOC(=O)C(c1ccccc1)c1ccccc1	-11.4%
Cc1ccc(C(=O)CC(=O)COc2ccc(Cl)cc2C)cc1	-1.4%
CCOc1ccc(-n2c(C)c(C(C)=O)c3cc(O)ccc32)cc1	-2.3%
O=C(NC1CCN(c2ncccn2)CC1)c1c(F)cccc1F	-9.6%

SMILES	activity change, less the hit threshold
O=C(O)COc1ccccc1/C=C1\SC(=S)N(NC(=O)c2ccccc2O)C1=O	-12.9%
COCC1CCCN(C(=O)c2ccc3oc(C(C)C)nc3c2)C1 (centres undefined)	-11.7%
Cc1nc(-c2cc(C#N)c(Sc3ccc(Cl)cc3Cl)nc2C)cs1	-16.9%
CCOC(=O)c1nnn(CC(=O)Nc2ccccc2OC)c1C(=O)OCC	-15.8%
Cc1sc2nc(C(C)C)nc(SCC(=O)NCc3ccco3)c2c1C	10.5% (active)
O=C(Nc1ccc(Oc2cccnc2)cc1)c1cccc([N+](=O)[O-])c1	-14.1%
CC(C)Cc1nnc(NC(=O)Cc2ccccc2[N+](=O)[O-])s1	-18.1%
CCC(=O)Nc1cc(-c2nnc(OC)c3ccccc23)ccc1N1CCOCC1	-7.7%
Nn1c(SCC(=O)Nc2ccc(F)cc2)nnc1C1CCCCC1	-23.5%
Cc1ccc(OCCC(=O)OC(C)C(=O)NC2CC2)cc1 (centres undefined)	-9%
Nc1nc2c(s1)CCc1c-2cnn1-c1ccccc1	-29.6%
CCc1ccc(NC(=O)C(=O)NNC(=O)c2cccc(OC)c2)cc1	62.3% (active)
O=C(O)c1ccc(CNC(=O)C23CC4CC(CC(C4)C2)C3)cc1	-18.2%
S=C(Nc1ccc(Cl)cc1)c1nc2ccccc2s1	7.4% (active)
Cc1cc(N2C(=O)C(O)=C(C(=O)c3cccs3)C2c2ccccc2)no1 (centres undefined)	-22.8%
COC(=O)Cn1c(=O)c(=O)n(CC(=O)OC)c2ccccc21	-18.3%
O=C(CCC1CCCC1)NNC(=O)c1cccc(Cl)c1	11.7% (active)
CC(=O)c1ccc2c(c1)OCCOCCOCCO2	-20.1%
Cc1cccc(N2CCN(C(=O)C3CCN(S(=O)(=O)c4cccnc4)CC3)CC2)c1C	-14.6%
Clc1ccc(Cc2ccccc2)nn1	-12.9%
Oc1ccc(N2CCN(C(c3cccnc3)c3nnnn3Cc3ccccc3)CC2)cc1 (centres undefined)	-10.2%
O=C1C(=O)N(CCN2CCOCC2)C(c2cccnc2)/C1=C(/O)c1ccc(Cl)cc1 (centres undefined)	-17.6%
O=C1NC(=O)/C(=C/c2cc3c(cc2Br)OCO3)S1	-28.6%
CCCCNC(=O)CC(NS(=O)(=O)c1ccc(C)cc1)c1ccco1 (centres undefined)	-14.3%
COC(=O)C1=C(C)NC2=C(C(=O)CCC2)C1c1ccc(-c2ccsc2C(=O)OC)o1 (centres undefined)	53.7% (active)
Cc1ccc(C(=O)CC(=O)c2cccc(F)c2)c(O)c1	-14.8%
